Data from PubChem BioAssay (NCATS).
Results filed as inconclusive are left out. More than one record can exist for a structure, and the calls need not agree. Active and inactive are the calls of the source. The call rests on the fitted dose curve; in most records, active means well fitted curve in the direction sought with a large enough effect; inconclusive means small, poorly fitted or top-dose-only effect, or another doubt; inactive means no such curve, though single readings can be large; an effect the other way counts as inactive or inconclusive.

Columns and labels:
[1] = qHTS assay for measurement of the activity of small molecule inhibitors on Zika virus induced Caspase-3 activity in human astrocytoma cells (AID 1224859)
Summary of the method: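 Percent inhibition of virus-induced caspase-3/7 signal is calculated against uninfected and ZIKV-infected control cells. Cells are SNB-19, infected at 2 FFU/cell for 6 h after 1 h compound exposure.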

[2] = qHTS Screen of the MIPE 4.0 Collection Against Ewings Sarcoma (RDES) (AID 1259252); further: nearly all actives have a fitted effect of over 35% in size; further: potency means the concentration at half of the fitted maximal effect
Summary of the method: (§1)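 Here, cells in 5% FBS RPMI were exposed for two days (48 h) to compound dilutions added four hours after plating. ATP-based CellTiter-Glo luminescence measured viability, normalized to vehicle and no-cell blanks.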

[3] = qHTS Screen of the MIPE 4.0 Collection Against Ewings Sarcoma (TC71) (AID 1259253); further: nearly all actives have a fitted effect of over 40% in size; further: potency means the concentration at half of the fitted maximal effect
Summary of the method: as §1

[4] = qHTS Screen of the MIPE 4.0 Collection Against Ewings Sarcoma (EW8) (AID 1259255); further: nearly all actives have a fitted effect of over 35% in size; further: potency means the concentration at half of the fitted maximal effect
Summary of the method: as §1

[5] = qHTS Screen of the MIPE 4.0 Collection Against Ewings Sarcoma (TC32) (AID 1259256); further: nearly all actives have a fitted effect of over 45% in size; further: potency means the concentration at half of the fitted maximal effect
Summary of the method: as §1

[6] = Identifying Small Molecule Inhibitors of Pancreatic Cancer Stem Cells (SN12C, Adherent) (AID 1259358);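 further: potency means the concentration at half of the fitted maximal effect; cell survival measured after 48 h of compound exposure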
Summary of the method: (§2)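 Luminescent ATP readout (CellTiter-Glo) quantifies surviving cells after a 48 h drug incubation. Normalization uses DMSO wells as no inhibition and media-only wells as full inhibition; bortezomib served as positive control.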

[7] = Identifying Small Molecule Inhibitors of Pancreatic Cancer Stem Cells (SN12C, Spheroid) (AID 1259360); conditions: Potency: SN12C spheroid viability; further: potency means the concentration at half of the fitted maximal effect
Summary of the method: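 Pre-formed 14-day tumor spheroids or adherent cells dosed and incubated 48 h, 37C, 5% CO2. Viability assessed by CellTiter-Glo.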

[8] = Identifying Small Molecule Inhibitors of Pancreatic Cancer Stem Cells (A278, Adherent) (AID 1259361); further: nearly all actives have a fitted effect of over 35% in size
Summary of the method: as §2

[9] = Identifying Small Molecule Inhibitors of Pancreatic Cancer Stem Cells (Panc1, Adherent) (AID 1259362); conditions: Potency: viability; further: potency means the concentration at half of the fitted maximal effect
Summary of the method: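 Spheroids grown 14 days in stem cell media on hydrogel-coated nonadherent plates; 2D lines seeded directly. Compounds added after 4 h attachment, 48 h at 37C, 5% CO2; CellTiter-Glo luminescence normalized to DMSO (no inhibition) and no-cell wells (full inhibition).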

[10] = P-glycoprotein substrates identified in KB-8-5-11 adenocarcinoma cell line, qHTS therapeutic library screen (AID 1346987); further: nearly all actives have a fitted effect of over 65% in size; further: potency means the concentration at half of the fitted maximal effect
Summary of the method: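 KB-8-5-11, a colchicine-selected P-gp-overexpressing KB-3-1 subline, was grown without colchicine for the assay. Cells were seeded at 500 cells/well, dosed in concentration-response and incubated 72 h at 37 degree C, 5% CO2. Viability was read by CellTiter-Glo luminescence.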

[11] = Identifying Small Molecule Inhibitors of Pancreatic Cancer Stem Cells (Panc1, Spheroid) (AID 1259359);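 further: potency means the concentration at half of the fitted maximal effect; compound exposure lasted 48 h before reading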
Summary of the method: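 Cytotoxicity read by CellTiter-Glo luminescence after 48 h compound exposure at 37C; percent activity scaled between DMSO-treated cells and cell-free wells. Spheroid formats used cells pre-formed 14 days in stem cell media on hydrogel.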

[12] = P-glycoprotein substrates identified in KB-3-1 adenocarcinoma cell line, qHTS therapeutic library screen (AID 1346986); further: nearly all actives have a fitted effect of over 60% in size
Summary of the method: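 Resistance attributable to P-gp was assessed by comparing AC50 in KB-8-5-11 with parental KB-3-1 and by tariquidar reversal. Cells were exposed 72 h and viability read by CellTiter-Glo.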

[13] = NS1 protein of Zika virus - qHTS assay to identify small molecule inhibitors in human HEK 293 cells (AID 1347053); further: nearly all actives have a fitted effect of over 55% in size; further: potency means the concentration at half of the fitted maximal effect
Summary of the method: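 Following 20 h seeding, HEK 293 cells took compound, then 1 h later ZIKV MR766 (MOI = 0.5). Incubation ran 24 h at 37 C before TR-FRET detection of NS1; a drop in signal indicates inhibition.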

Structure (SMILES)	Potency [1]	Potency [2]	Potency [3]	Potency [4]	Potency [5]	Potency [6]	Potency [7]	IC50 (viability decrease) [8]	Potency [9]	Potency [10]	Potency [11]	Potency [12]	Potency [13]
Cc1cnc(Nc2ccc(F)cc2Cl)nc1-c1c[nH]c(C(=O)N[C@H](CO)c2cccc(Cl)c2)c1	inactive	20.9 µM (active)	18.7 µM (active)	20.9 µM (active)	23.5 µM (active)	13.2 µM (active)	23.5 µM (active)	11.8 µM (active)	18.7 µM (active)				
COc1cc2c(Oc3ccc(NC(=O)C4(C(=O)Nc5ccc(F)cc5)CC4)cc3F)ccnc2cc1OCCCN1CCOCC1	inactive	16.6 µM (active)	3.32 µM (active)	1.32 µM (active)	1.66 µM (active)		23.5 µM (active)	4.69 µM (active)					
O=C(C=Cc1cccc(S(=O)(=O)Nc2ccccc2)c1)NO	inactive	2.15 µM (active)	2.7 µM (active)	1.52 µM (active)	1.91 µM (active)	20.9 µM (active)		4.69 µM (active)		10.8 µM (active)			
COc1cc2ncnc(Nc3ccc(F)c(Cl)c3)c2cc1NC(=O)C=CCN1CCCCC1	inactive	16.6 µM (active)	2.09 µM (active)	4.69 µM (active)	2.96 µM (active)		29.6 µM (active)	16.6 µM (active)	23.5 µM (active)		23.5 µM (active)	inactive	
C=C1C(=CC=C2CCCC3(C)[C@@H]([C@H](C)C=CC=CC(O)(CC)CC)CC[C@@H]23)C[C@@H](O)C[C@@H]1O (some centres not stated)	inactive	18.7 µM (active)	18.7 µM (active)	23.5 µM (active)	20.9 µM (active)		18.7 µM (active)			inactive		inactive	inactive
Clc1ccc2ncc(-c3cccc(NC4CNC4)n3)n2c1	inactive	18.7 µM (active)	20.9 µM (active)	3.32 µM (active)	18.7 µM (active)		inactive		inactive	inactive		inactive	inactive
CCN1CCN(Cc2ccc(-c3cc4c(N[C@H](C)c5ccccc5)ncnc4[nH]3)cc2)CC1	inactive	inactive	0.0053 µM (active)	0.0332 µM (active)	0.0148 µM (active)	23.5 µM (active)				inactive			
COc1cc2ncn(-c3cc(OCc4ccccc4C(F)(F)F)c(C(N)=O)s3)c2cc1OC	inactive	4.18 µM (active)	1.48 µM (active)	1.32 µM (active)	1.32 µM (active)	1.05 µM (active)	inactive	1.48 µM (active)		0.935 µM (active)			
CC1(C)O[C@@H]2C[C@@H]3[C@H]4C[C@@H](F)C5=CC(=O)C=C[C@]5(C)[C@@]4(F)[C@@H](O)C[C@]3(C)[C@]2(C(=O)CO)O1	inactive	inactive	inactive	inactive	inactive					inactive		inactive	inactive
COc1cc(C)c(Sc2cnc(NC(=O)c3ccc(CNC(C)C(C)C)cc3)s2)cc1C(=O)N1CCN(C(C)=O)CC1 (configuration not stated)	inactive	14.8 µM (active)	18.7 µM (active)	3.72 µM (active)	5.9 µM (active)					inactive			
Cc1ccc(NC(=O)C2(c3ccc4c(c3)OC(F)(F)O4)CC2)nc1-c1cccc(C(=O)O)c1	inactive	0.0526 µM (active)	0.0372 µM (active)	0.0469 µM (active)	0.0526 µM (active)					526 nM (active) and inactive		inactive	0.0372 µM (active)
O=C(O)CCCc1c[nH]c2ccccc12	inactive	inactive	inactive	inactive	inactive					inactive		inactive	inactive
CCOc1ccccc1OCCNC(C)Cc1ccc(OC)c(S(N)(=O)=O)c1 (configuration not stated)	inactive	inactive	inactive	inactive	inactive					inactive		inactive	inactive
